Assay results as given in PubChem BioAssay (Tox21).
“And” between values parts separate entries of the source, which are not always exact repeats. Equal values may be shown once. Inconclusive results are not listed. The source made the active and inactive calls. Unless noted, calls come from the whole dose curve; as a rule, active = well fitted curve in the direction sought with a large enough effect in the repeat runs; inconclusive = weak or mixed curves; inactive = no such curve, though single readings can be large; an effect the other way counts as inactive or inconclusive.

Assays:
[1] = qHTS assay to identify small molecule antagonists of the estrogen receptor alpha (ER-alpha) signaling pathway using the BG1 cell line in the presence of 0.1 nM 17-beta-estradiol - cell viability counter screen (AID 1259241); note: nearly all actives have a fitted effect of over 40% in size; note: potency is the fitted concentration of half-maximal effect
In short: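 Cells were plated and left 24 hr, compounds in DMSO were pinned in, 17beta-estradiol was added to 0.1 nM final, and after 22 hr CellTiter-Fluor reagent was added for 30 min before fluorescence was read.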

[2] = qHTS assay to identify small molecule antagonists of the androgen receptor (AR) signaling pathway using the MDA cell line in the presence of 0.5 nM R1881 - cell viability counter screen (AID 1259242); note: nearly all actives have a fitted effect of over 45% in size; note: potency is the fitted concentration of half-maximal effect
In short: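 Fluorescence from CellTiter-Fluor, which reports protease activity of live cells, was read 30 min after reagent addition to MDA-kb2 cells that had been incubated 16 hr with compound and 0.5 nM R1881.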

[3] = qHTS assay to identify small molecule phospholipidosis (PLD) inducers (AID 1259344; active = well fitted curve in the direction sought with a large enough effect; an effect the other way counts as inactive or inconclusive)
In short: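 Phospholipidosis is scored by imaging LipidTOX-stained pits in HepG2 cells exposed to compound for 24 h at 37 C; pit counts and integrated intensities per well and per cell serve as outputs.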

[4] = qHTS assay to identify small molecule HDAC inhibitors (AID 1259364); note: nearly all actives have a fitted effect of over 45% in size; note: potency is the fitted concentration of half-maximal effect
In short: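 Endogenous HDAC class I/II activity was measured in wild-type HCT-116 cells by HDAC-Glo luminescence after 2 h compound treatment.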

[5] = qHTS assay to identify small molecule HDAC inhibitors - cell viability counter screen (AID 1259365); note: nearly all actives have a fitted effect of over 50% in size; note: potency is the fitted concentration of half-maximal effect
In short: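 Counter screen in wild-type HCT-116 cells: compounds dissolved in DMSO are pin-transferred onto overnight-plated cells and left 2hr at 37C. ATP-based CellTiter-Glo luminescence then measures viable cells.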

[6] = qHTS assay to identify small molecule agonists of the sonic hedgehog signaling (Shh) pathway - cell viability counter screen (AID 1259366); note: nearly all actives have a fitted effect of over 50% in size; note: potency is the fitted concentration of half-maximal effect
In short: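 Cells are plated at 2,000 per well and left 4hr at 37C, 5% CO2 before compound addition. After 23hr of treatment, CellTiter-Fluor reagent is added for 1hr at 37C and fluorescence is measured.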

[7] = qHTS assay to identify small molecule antagonists of the sonic hedgehog signaling (Shh) pathway - cell viability counter screen (AID 1259367); note: nearly all actives have a fitted effect of over 55% in size; note: potency is the fitted concentration of half-maximal effect
In short: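 Cells: 3T3 Gli1-Luc, 2,000/well, 4 hr pre-incubation. Compounds in DMSO, then conditioned medium. Incubation 24 hr, 37C, 5% CO2. CellTiter-Fluor at 23 hr, 1 hr, fluorescence.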

[8] = qHTS assay to identify small molecule agonists of the sonic hedgehog signaling (Shh) pathway (AID 1259368; calls by dose curve;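 note: NIH/3T3-derived 3T3Gli1-Luc cells carrying a stable Gli1-driven firefly luciferase reporter; series mostly up to about 92 µM; nearly all actives have a fitted effect of over 15% in size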)
In short: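 Luminescent signal was taken as a measure of Gli1-controlled luciferase expression in stably transfected NIH/3T3-derived cells that had been treated for 24 hr with compounds delivered in DMSO.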

[9] = molecular target: Estrogen receptor beta (Homo sapiens) (UniProt Q92731); assay: qHTS assay to identify small molecule agonists of the estrogen receptor beta (ER-beta) signaling pathway (AID 1259377; active = well fitted activation curve with a large enough effect in the signal ratio in the repeat runs, not every such curve was filed as active; the % refers to the signal ratio; note: potency is the fitted concentration of half-maximal effect)
Chain of Estrogen receptor beta (Homo sapiens) (Q92731 whole entry, looked up, the tested form may be a part): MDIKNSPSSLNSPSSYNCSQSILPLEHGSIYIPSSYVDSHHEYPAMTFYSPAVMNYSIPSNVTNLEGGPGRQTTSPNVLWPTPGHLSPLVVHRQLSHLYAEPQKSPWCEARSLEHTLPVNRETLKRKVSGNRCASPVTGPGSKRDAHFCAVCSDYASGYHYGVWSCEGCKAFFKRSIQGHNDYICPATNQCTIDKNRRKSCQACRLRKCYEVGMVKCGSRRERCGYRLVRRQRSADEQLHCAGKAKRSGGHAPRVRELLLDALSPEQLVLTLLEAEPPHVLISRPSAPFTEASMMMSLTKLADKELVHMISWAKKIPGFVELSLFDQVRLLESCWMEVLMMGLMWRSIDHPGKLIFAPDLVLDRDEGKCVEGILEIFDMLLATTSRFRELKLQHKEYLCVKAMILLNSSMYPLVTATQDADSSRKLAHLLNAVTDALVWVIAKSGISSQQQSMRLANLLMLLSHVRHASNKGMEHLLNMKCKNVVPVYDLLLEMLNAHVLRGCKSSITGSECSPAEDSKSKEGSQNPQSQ
In short: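 Agonist mode cell assay in GripTite HEK293T cells expressing an ER-beta fusion that drives beta-lactamase from an Upstream Activator Sequence; 16 hr compound exposure at 37C, then 2 h LiveBLAzer B/G FRET substrate at room temperature, fluorescence read-out.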

[10] = qHTS assay to identify small molecule agonists of the androgen receptor (AR) signaling pathway in the presence of an antagonist - cell viability counter screen (AID 1259379);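 note: MDA-kb2 human breast cancer cells carrying an MMTV luciferase reporter; series mostly up to about 92 µM; nearly all actives have a fitted effect of over 25% in size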
In short: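 In MDA-kb2 cells (human breast carcinoma, MMTV-luciferase), compounds at 15 concentrations plus 3.0uM nilutamide; 16 hr, 37C, 0% CO2; CellTiter-Fluor fluorescence read for viability.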

[11] = qHTS assay to identify small molecule agonists of the estrogen receptor beta (ER-beta) signaling pathway - cell viability counter screen (AID 1259380); note: nearly all actives have a fitted effect of over 30% in size; note: potency is the fitted concentration of half-maximal effect
In short: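 Viability of ER-beta-UAS-bla HEK293T cells was determined by CellTiter-Glo luminescence following 16 hr treatment with test compounds at 37C.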

[12] = qHTS assay to identify small molecule antagonists of the estrogen receptor beta (ER-beta) signaling pathway - cell viability counter screen (AID 1259382); note: nearly all actives have a fitted effect of over 55% in size; note: potency is the fitted concentration of half-maximal effect
In short: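 Tox21 10K library tested in qHTS format on ER-beta-bla HEK293T cells stimulated with 1nM E2; 16 hr treatment at 37C. Same-well CellTiter-Glo luminescence served as the cell viability measure.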

[13] = qHTS assay to identify small molecule agonists or antagonists of the thyroid stimulating hormone receptor (TSHR) signaling pathway - wild type cell line counter screen (AID 1259384; calls by dose curve)
In short: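 Counter screen in untransfected Hek293: compounds (15-point titration, triplicate) plus phosphodiesterase inhibitor Ro20-1724 added after 18 h plating; 30 min RT. Intracellular cAMP via competitive d2/cryptate immunoassay, 1 h incubation.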

[14] = molecular target: Thyrotropin receptor (Homo sapiens) (UniProt P16473); assay: qHTS assay to identify small molecule antagonists of the thyroid stimulating hormone receptor (TSHR) signaling pathway (AID 1259385; calls by dose curve; note: nearly all actives have a fitted effect of over 20% in size)
Chain of Thyrotropin receptor (Homo sapiens) (P16473 whole entry, looked up): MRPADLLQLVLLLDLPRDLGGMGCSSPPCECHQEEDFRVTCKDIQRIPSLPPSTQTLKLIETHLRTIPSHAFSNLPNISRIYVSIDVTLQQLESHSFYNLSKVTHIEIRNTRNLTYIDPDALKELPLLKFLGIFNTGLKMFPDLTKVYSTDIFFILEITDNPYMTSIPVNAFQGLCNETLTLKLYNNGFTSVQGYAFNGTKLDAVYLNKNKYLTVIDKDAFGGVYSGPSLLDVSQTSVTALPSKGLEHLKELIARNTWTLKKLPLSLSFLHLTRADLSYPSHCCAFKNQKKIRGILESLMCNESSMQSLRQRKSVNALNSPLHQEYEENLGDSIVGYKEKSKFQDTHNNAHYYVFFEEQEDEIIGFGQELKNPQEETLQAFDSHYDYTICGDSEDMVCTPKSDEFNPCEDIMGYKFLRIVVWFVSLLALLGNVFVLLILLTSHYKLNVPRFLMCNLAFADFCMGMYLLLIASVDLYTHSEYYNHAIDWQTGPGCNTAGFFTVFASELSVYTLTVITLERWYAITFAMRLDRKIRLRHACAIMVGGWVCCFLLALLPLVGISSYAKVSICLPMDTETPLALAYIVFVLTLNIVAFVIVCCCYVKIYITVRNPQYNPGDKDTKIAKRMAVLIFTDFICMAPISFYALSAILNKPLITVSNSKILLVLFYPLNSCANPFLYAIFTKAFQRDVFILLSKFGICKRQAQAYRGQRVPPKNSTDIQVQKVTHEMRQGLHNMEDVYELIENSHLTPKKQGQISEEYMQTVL
In short: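 Antagonist mode: compound-treated TSHR-expressing HEK293 cells were stimulated with 1.5 ng/mL TSH (final) in presence of Ro20-1724 for 30 min at RT. HTRF cAMP detection after 1 h; each compound tested at 15 concentrations, triplicate.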

[15] = molecular target: Estrogen receptor beta (Homo sapiens) (UniProt Q92731); assay: qHTS assay to identify small molecule antagonists of the estrogen receptor beta (ER-beta) signaling pathway (AID 1259378; active = well fitted inhibition curve with a large enough effect in the signal ratio in the repeat runs, not every such curve was filed as active; the % refers to the signal ratio)
In short: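 Antagonist mode: compounds added to beta-lactamase reporter HEK293T ER-beta-UAS cells stimulated with E2 (1nM final), 16 hr at 37C. LiveBLAzer B/G FRET substrate, 2 hours room temperature, fluorescence read-out.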

[16] = molecular target: Androgen receptor (Homo sapiens) (UniProt P10275); assay: qHTS assay to identify small molecule antagonists of the androgen receptor (AR) signaling pathway using the MDA cell line in the presence of 0.5 nM R1881 (AID 1259243); note: nearly all actives have a fitted effect of over 50% in size
Chain of Androgen receptor (Homo sapiens) (P10275 whole entry, looked up): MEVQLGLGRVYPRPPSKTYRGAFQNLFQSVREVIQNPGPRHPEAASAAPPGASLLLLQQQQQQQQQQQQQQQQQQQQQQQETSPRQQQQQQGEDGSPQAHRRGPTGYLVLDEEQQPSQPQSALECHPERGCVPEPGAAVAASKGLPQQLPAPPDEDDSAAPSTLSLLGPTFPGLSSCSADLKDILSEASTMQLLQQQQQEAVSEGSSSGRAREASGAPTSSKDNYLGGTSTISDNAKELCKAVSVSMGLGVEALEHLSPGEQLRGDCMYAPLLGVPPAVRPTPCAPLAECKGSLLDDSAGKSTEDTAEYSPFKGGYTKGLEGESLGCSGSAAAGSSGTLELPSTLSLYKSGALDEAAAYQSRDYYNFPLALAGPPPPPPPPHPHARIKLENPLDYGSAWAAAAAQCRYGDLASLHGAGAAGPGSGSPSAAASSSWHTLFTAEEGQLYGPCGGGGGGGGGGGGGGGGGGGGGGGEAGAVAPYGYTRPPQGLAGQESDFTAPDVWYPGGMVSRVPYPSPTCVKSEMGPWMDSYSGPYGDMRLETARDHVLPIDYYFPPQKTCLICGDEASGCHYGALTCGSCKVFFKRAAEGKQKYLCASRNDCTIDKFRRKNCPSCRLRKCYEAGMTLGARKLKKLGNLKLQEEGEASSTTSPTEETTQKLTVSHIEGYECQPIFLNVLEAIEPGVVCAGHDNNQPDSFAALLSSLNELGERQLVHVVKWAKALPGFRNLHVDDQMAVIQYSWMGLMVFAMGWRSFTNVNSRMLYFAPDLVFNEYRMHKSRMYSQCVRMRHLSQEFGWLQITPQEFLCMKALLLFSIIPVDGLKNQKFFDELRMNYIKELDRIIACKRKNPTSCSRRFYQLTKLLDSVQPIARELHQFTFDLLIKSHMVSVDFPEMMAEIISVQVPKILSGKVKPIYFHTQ
In short: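 Inhibition of R1881 (0.5 nM final) induced reporter signal was measured in human MDA-kb2 cells; note the MMTV promoter also responds to GR. Exposure lasted 16 hr at 37C.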

[17] = molecular target: Androgen receptor (Homo sapiens) (UniProt P10275); assay: qHTS assay to identify small molecule agonists of the androgen receptor (AR) signaling pathway in the presence of an antagonist (AID 1259381; calls by dose curve; note: nearly all actives have a fitted effect of over 15% in size)
In short: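 Here, 15-concentration compound series were pin-transferred onto MDA-kb2 MMTV-luciferase cells already dosed with nilutamide (3.0uM final). After 16hr at 37C, ONE-Glo was added and luminescence read 30min later at room temperature.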

[18] = qHTS assay to identify small molecule antagonists of the sonic hedgehog signaling (Shh) pathway (AID 1259369; calls by dose curve; note: nearly all actives have a fitted effect of over 45% in size; note: potency is the fitted concentration of half-maximal effect)
In short: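 Screening used 3T3Gli1-Luc cells at 2,000 per well, compounds delivered in DMSO, and conditioned medium as agonist stimulus; plates incubated 24hr at 37 C and 5% CO2 before a 30min luciferase step.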
% is set by controls: 0 for no effect and ±100 for the full control effect.

C[C@]12CC[C@H]3[C@@H](CCC4=CC(=O)CC[C@@H]43)[C@@H]1CC[C@@H]2OC(=O)CCc1ccccc1
active: Potency [9] 3.35 µM
inactive: Potency [1] | Potency [2] | outcome [3] | Potency [4] | Potency [5] | Potency [6] | Potency [7] | Potency [8] | Potency [10] | Potency [11] | Potency [12] | outcome [13] | Potency [14]

Nc1cc(Cl)cc(C(=O)O)c1Cl
inactive: Potency [1] | Potency [2] | Potency [4] | Potency [5] | Potency [6] | Potency [7] | Potency [8] | Potency [9] | Potency [15] | Potency [10] | Potency [11] | Potency [12]

CN1CC[C@]23c4c5ccc(O)c4O[C@H]2[C@@H](O)C=C[C@H]3[C@H]1C5
inactive: Potency [1] | Potency [16] | outcome [3] | Potency [4] | Potency [5] | Potency [7] | Potency [8] | Potency [10] | Potency [11] | Potency [17] | Potency [12] | outcome [13] | Potency [14]

[Cl-].[Cl-].[Hg+2]
active: Potency [1] 27.2 µM and 21.7 µM | Potency [2] 6.86 µM | Potency [4] 54.2 µM and 34.4 µM | Potency [5] 68.2 µM | Potency [7] 964 nM and 1.93 µM | Potency [18] 34.2 nM and 243 nM | Potency [11] 5.42 µM and 3.86 µM | Potency [12] 4.31 µM and 4.86 µM
inactive: outcome [3] | Potency [8] | Potency [10]

O=C(O)C(Cl)(Cl)Br
inactive: Potency [1] | Potency [2] | Potency [4] | Potency [5] | Potency [6] | Potency [7] | Potency [8] | Potency [18] | Potency [9] | Potency [10] | Potency [11] | Potency [12] | outcome [13] | Potency [14]

Cc1ccc(N)c(C)c1
inactive: Potency [1] | Potency [2] | Potency [4] | Potency [5] | Potency [6] | Potency [7] | Potency [8] | Potency [18] | Potency [9] | Potency [15] | Potency [10] | Potency [11] | Potency [12]

CC(C)[C@@H](C(=O)O[C@@H](C#N)c1cccc(Oc2ccccc2)c1)c1ccc(Cl)cc1
inactive: Potency [1] | Potency [2] | Potency [4] | Potency [5] | Potency [6] | Potency [7] | Potency [8] | Potency [9] | Potency [10] | Potency [11] | Potency [12] | Potency [14]

COC1=CC(=O)O[C@@H](/C=C/c2ccc3c(c2)OCO3)C1
inactive: Potency [1] | Potency [2] | Potency [5] | Potency [6] | Potency [7] | Potency [8] | Potency [10] | Potency [12] | outcome [13] | Potency [14]
active: Potency [4] 23.3 µM

Cc1ncc(C[n+]2csc(CCO)c2C)c(N)n1
inactive: Potency [1] | Potency [2] | Potency [4] | Potency [5] | Potency [7] | Potency [8] | Potency [18] | Potency [9] | Potency [10] | Potency [11] | Potency [12] | outcome [13] | Potency [14]

C[C@@H]1C[C@@H]([C@H](O)CC2CC(=O)NC(=O)C2)C(=O)[C@@H](C)C1
inactive: Potency [1] | Potency [2] | PLD induction [3] 2.68% [at 7.66 µM] | Potency [4] | Potency [5] | Potency [8] | Potency [9] | Potency [10] | Potency [12] | Potency [14]
active: Potency [6] 2.16 µM | Potency [7] 136 nM and 969 nM | Potency [18] 12.1 nM and 48.6 nM and 150 nM
